Data taken from PubChem BioAssay AID588342 (National Center for Advancing Translational Sciences (NCATS), 2011).
Hit rate of the full screen: of about 360,000 compounds, about 25,000 (6.9%) were called active. Roughly 9% stayed inconclusive and do not appear here. This is one part of a sample in which actives are shown more often than they occur. Values without a mark were called inactive. The call rests on the fitted dose curve; in most records, active means well fitted inhibition curve with a large enough effect; inconclusive means small, poorly fitted or top-dose-only effect; inactive means flat fitted curve, though single readings scatter.

What follows are compounds tested against Luciferin 4-monooxygenase (Photinus pyralis) (UniProt P08659) (assay: qHTS profiling assay for firefly luciferase inhibitor/activator using purifed enzyme and Km concentrations of substrates (counterscreen for miR-21 project)). Conditions: purified FLuc, luminescence inhibition; series mostly up to 57.5 µM; activity change, negative = inhibition: at the top concentration.
Chain of Luciferin 4-monooxygenase (Photinus pyralis) (P08659 whole entry, looked up): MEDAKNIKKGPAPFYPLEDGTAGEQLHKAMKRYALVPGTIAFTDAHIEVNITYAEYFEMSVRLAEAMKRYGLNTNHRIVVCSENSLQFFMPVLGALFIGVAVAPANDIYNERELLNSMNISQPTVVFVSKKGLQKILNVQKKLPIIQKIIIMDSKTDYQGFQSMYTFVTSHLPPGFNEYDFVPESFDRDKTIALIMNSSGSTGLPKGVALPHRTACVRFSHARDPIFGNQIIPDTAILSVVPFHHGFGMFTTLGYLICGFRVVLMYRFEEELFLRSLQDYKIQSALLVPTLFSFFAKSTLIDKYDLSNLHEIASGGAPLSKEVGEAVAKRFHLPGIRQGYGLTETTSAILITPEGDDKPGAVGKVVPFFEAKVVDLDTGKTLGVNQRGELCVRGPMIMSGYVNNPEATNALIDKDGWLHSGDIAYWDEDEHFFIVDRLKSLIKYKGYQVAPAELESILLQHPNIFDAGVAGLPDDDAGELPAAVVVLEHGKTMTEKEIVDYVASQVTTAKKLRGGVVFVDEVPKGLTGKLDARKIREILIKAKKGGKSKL
Description: MLPCN Grant: 1 R21 NS059478-01 (miR-21 grant) Assay Provider: NCGC NCGC Assay Overview: Firefly (Photinus pyralis) luciferase is one of the most commonly used transcriptional reporters for a number of reasons. It is considered one of the more dynamically responsive reporters -that is, responsive to changes in reporter transcription - as it requires no post-translational modifications and is enzymatically active directly after protein synthesis (Wood, 1998). Additionally, the half-life of the luciferase protein is short relative to other reporter-gene products (Wood, 1995). Whereas reporters with long half-lives potentially allow for increased signal due to accumulation of reporter-gene product, once accumulated in the cell, dynamic changes in reporter-gene expression may be difficult to detect(Fan and Wood, 2007; Almond et al., 2004). It has been shown that wild-type P. pyralis luciferase has a half-life of approximately […] hours in mammalian cells (Thompson et al., 1991). Firefly luciferase reporter-gene assays are also generally considered one of the most sensitive assay types (Wood, 1995; Wood, 1998). Although light produced in a bioluminescence reaction is of lower intensity than that produced during fluorescence emission, this is offset by little to no background light inherent to luminescent assays. Thus the luciferase reporter can be expressed at much lower levels than fluorescent proteins while still providing robust signal. # However, it was initially observed, in 1991, by Thompson et al., that compounds that resemble the substrates of firefly luciferase (FLuc) can act as competitive inhibitors of the enzyme, and that these compounds, upon interaction with luciferase in the cell, can actually stabilize the protein and increase its half-life. Accumulated intracellular FLuc protein can be measured as an increase in luminescence signal, upon addition of detection reagents (which contain high concentrations of FLuc substrates) commonly used in high-throughput screening. In cell-based reporter gene assays that use FLuc as the reporter gene to quantitate the potential influence of a given compound against the target biology, this apparent increase in luminescence can mistakenly be interpreted as identification of a compound that is active against the target of interest. This is the case for the miR-21 FLuc reporter gene assay used to identify inhibitors of the miR-21 pathway (PubChem AID 2289) - compounds of interest will inhibit miR-21 biogenesis/expression or activity, and are identified by causing an increase in luminescence, due to increased FLuc translation. However, FLuc inhibitory compounds that stabilize the FLuc protein will give an identical read-out, making it difficult to distinguish compounds that are active against the target from those active against FLuc. Previous profiling work to determine the prevalence of compounds that affect FLuc enzymatic activity (PubChem AID 411) identified that ~3% of the MLSMR library (then at ~72K) inhibited FLuc. […] Since the MLSMR had grown to ~350K compounds, and since it was expected that a significant percentage of compounds found active in the miR-21 FLuc assay would be FLuc inhibitors, the library was screened for activity against FLuc using a biochemical assay of purified FLuc and KM concentrations of FLuc substrates (D-luciferin and ATP).
NCGC Assay Protocol Summary: Reagents: 50mM Tris acetate, pH 7.5; 10mM Mg acetate; 10uM D-luciferin (Sigma #L9504); 10uM ATP; 0.01% Tween-20; 0.05% BSA; 10nM P. pyralis luciferase (Sigma #L9506) Control compounds used were two known firefly luciferase inhibitors (compounds (2) and (5) in Auld et al., 2010), and DMSO. […]
Further: nearly all actives have a fitted effect of over 55% in size.
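Wherever activity change, negative = inhibition is given: plate controls were vehicle for no effect and reference inhibitor for full effect.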

SMILES	activity change, negative = inhibition [%]	Potency
O=c1c2ccccc2n(Cc2cccc(Cl)c2)c(=O)n1Cc1ccccc1	-7.92	
Cc1cccc(NC(=O)CN2CCN(C(=O)C3CCN(C(=O)/C=C/c4ccccc4)CC3)CC2)c1C	-18.8	
Cc1ccc(-c2nc(COC(=O)c3c(C)noc3C)cs2)cc1		9.53 µM (active)
COc1ccc(-c2noc(-c3ccc(C)cc3)n2)cc1		1.51 µM (active)
N#Cc1ccc(-c2nc3cc(C#N)c(C#N)cc3nc2-c2ccccc2)cc1C#N	2.4	
O=C(CCn1c(=O)oc2ccccc21)Nc1ccon1	-14.9	
CCc1nc2sc3c(Cl)ncnc3c2c2c1CCCC2	0.217	
CCOc1ccc(CCNC(=O)CN(c2ccc(C)cc2)S(=O)(=O)N(C)C)cc1OCC	4.44	
COC(=O)c1ccc(NCC(=O)N2CCCCCC2)cc1	-11.5	
CCn1nccc1C(=O)Nc1ccc(S(=O)(=O)NC23CC4CC(CC(C4)C2)C3)cc1	-16.5	
O=C(Cn1c(-c2cncs2)nc2ccccc21)NC1CCCC1	2.57	
Cc1nn(Cc2ccccc2)c(C)c1CNC(=O)c1ccc(F)c(S(=O)(=O)N2CCOCC2)c1	5.42	
Cc1ccc(NC(=O)CCC(=O)c2ccc(Br)cc2)cc1	-2.06	
O=C(COC(=O)c1ccccc1Cl)NC1CCCCCCC1		12 µM (active)
O=C(N/N=C/c1cccnc1)c1ccc(NC(=O)c2ccc(F)cc2)cc1	-5.04	
COC(=O)c1ccc(COC(=O)CNC(=O)c2cccc(OC)c2)o1	-18	
CCN(CCCNC(=O)CSc1cc(=O)n(C)c2cc(Cl)ccc12)c1cccc(C)c1	-14.8	
Cc1ccc(-c2nn(-c3ccccc3)cc2C(=O)NCCCN2CCCC2=O)cc1		21.3 µM (active)
Cc1ccc2cccc(NC(=O)c3cccc4ccccc34)c2n1	-2.45	
CCc1ccc(C(=O)COC(=O)c2ccco2)cc1		0.478 µM (active)
COc1ccc(NS(=O)(=O)c2cccc3nsnc23)cc1Cl	4.27	
Cn1c(=O)c(C(=O)Nc2ncccn2)c(O)c2ccccc21		21.3 µM (active)
COC(=O)c1cc(NC(=O)c2cnc(SC)nc2-c2ccccc2)cc(C(=O)OC)c1	0.653	
Cc1ccc(-c2nn(-c3cccc(F)c3)cc2CNCCc2ccncc2)o1		15.1 µM (active)
COc1ccc(S(=O)(=O)N(C)CC(=O)Nc2ccc3c(c2)OCCO3)cc1OC	-12.7	

SMILES	activity change, negative = inhibition [%]	Potency
Cc1cc(C)cc(NS(=O)(=O)c2ccc(-c3cc(C)no3)s2)c1	-17.8	
COc1ccc(/C=C/C(=O)Nc2ccc3c(c2)OCCO3)cc1OC		23.9 µM (active)
CN(CC(=O)Nc1ccc(Cl)c(C(F)(F)F)c1)C(=O)CCC(=O)c1ccccc1	-12.1	
CCOc1ccc(S(=O)(=O)N2CCC(C(=O)NCC(=O)Nc3cccc(Cl)c3C)CC2)cc1	-2.11	
Cc1cc(C)c(CN2CCN(C(=O)Cn3ccc(NC(=O)OCc4ccccc4)nc3=O)CC2)c(C)c1	-0.647	
Cc1cccc(N(C(=O)c2ccc(CN3CCOCC3)o2)C(C(=O)NC2CCCCC2)c2ccc(F)cc2)c1 (centres undefined)	0.757	
COc1ccc(C(=O)NC(=S)NC2CCCCC2)cc1		15.1 µM (active)
O=C(Nc1sc2c(c1-c1nc3ccccc3[nH]1)CCCC2)C1CC1	-7.46	
O=C(CSc1oc(-c2ccco2)nc1S(=O)(=O)c1ccc(Cl)cc1)c1ccccc1	1.52	
N#Cc1ccccc1Cn1cnc2nc3c(cc2c1=O)CCCC3	2.97	
COc1ccc(S(=O)(=O)NCC2CCCN(C(=O)c3occc3C)C2)cc1 (centres undefined)	-1.96	
COC(=O)c1ccccc1NC(=O)Cn1c(=O)cc(C)c2c(C)nn(-c3cccc(Cl)c3C)c21	0.184	
CCc1ccc(NC2Nc3cc(C)nn3S2)cc1 (centres undefined)		4.78 µM (active)
CCc1ccc(-c2cc(C(=O)NCc3ccco3)c3ccccc3n2)s1		5.36 µM (active)
Cc1cc(Cl)ccc1OCC(=O)N(Cc1ccc(N(C)C)cc1)C1CCS(=O)(=O)C1 (centres undefined)	-12.5	
CCCc1nc2ccccc2c(=O)n1NC(=O)c1c(O)c2ccccc2[nH]c1=O	-1.3	
Cc1cccc(OCC(=O)Nc2ccc(C(=O)O)cc2NC(=O)COc2cccc(C)c2)c1	0.888	
COC(=O)c1ccc(OC)c(Cn2c(=O)n(Cc3ccccc3)c(=O)c3c2c2cc(OC)ccc2n3C)c1	-0.797	
Oc1c(Br)cccc1/C=N/Nc1c(F)c(F)c(F)c(F)c1F	-8.05	
O=C(/C=C/c1cn(CC(O)CN2CCc3ccccc32)c2ccccc12)c1ccc(Br)cc1 (centres undefined)	-2.15	
COc1ccc(OC)c(/C=N/NC(=O)c2ccc[n+](CC(=O)c3ccccc3)c2)c1	-5.82	
O=C(Cc1ccsc1)N1CCN(S(=O)(=O)c2cc(C(F)(F)F)cc(C(F)(F)F)c2)CC1	0.221	
CC(C(=O)O)n1cnc2sc3c(c2c1=O)CCCC3 (centres undefined)	-12.5	
O=S(=O)(NCc1ccco1)c1cnc(Cl)c(Cl)c1	-0.879	
